Experiment [1] has as its target Bile acid receptor (Homo sapiens) (UniProt Q96RI1). As to the kind of experiment: ATG_FXR_TRANS: Attagene TRANS-FACTORIAL HepG2 Assay for Farnesoid X Receptor (FXR) (AID 2282979).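 Note: hits raise reporter mRNA above DMSO so AC50 marks FXR activation.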 As to conditions: HepG2 Attagene TRANS FXR-GAL4 reporter transcription. The procedure, abridged: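 Reporter transcripts from transfected HepG2 cells were measured 24 h after dosing, using RT-PCR with capillary electrophoresis of 6-FAM-labelled fragments. The read-out reflects activity of exogenous FXR-Gal4 chimera on GAL4-UAS units, with induction relative to DMSO.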

The target of experiment [2] is Oxysterols receptor LXR-alpha (Homo sapiens) (UniProt Q13133). The experiment in a line: ATG_LXRa_TRANS: Attagene TRANS-FACTORIAL HepG2 Assay for human Liver X Receptor alpha (LXRa) (AID 2282980). The following applies: HepG2 Attagene TRANS reporter, LXRa transactivation. The procedure, abridged:
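Chemical-induced reporter mRNA measured by RT-PCR with fluorescent labelling and capillary electrophoresis after 24 h dosing of transiently transfected HepG2 cells expressing exogenous NR-Gal4 chimeras; increases scored against DMSO baseline.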

For experiment [3], the target named is Oxysterols receptor LXR-beta (Homo sapiens) (UniProt P55055). As to the kind of experiment: ATG_LXRb_TRANS: Attagene TRANS-FACTORIAL HepG2 Assay for human Liver X Receptor beta (LXRb) (AID 2282981). As to conditions: HepG2 Attagene TRANS GAL4-LXRb reporter, mRNA. The procedure, abridged: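 Measures induction of a Gal4-driven reporter transcript in HepG2 cells expressing an exogenous LXRb-Gal4 fusion. Cells are exposed to compound for 24 h before RNA isolation and RT-PCR with capillary electrophoresis detection.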
Chain of Oxysterols receptor LXR-beta (Homo sapiens) (P55055 whole entry, looked up, the tested form may be a part): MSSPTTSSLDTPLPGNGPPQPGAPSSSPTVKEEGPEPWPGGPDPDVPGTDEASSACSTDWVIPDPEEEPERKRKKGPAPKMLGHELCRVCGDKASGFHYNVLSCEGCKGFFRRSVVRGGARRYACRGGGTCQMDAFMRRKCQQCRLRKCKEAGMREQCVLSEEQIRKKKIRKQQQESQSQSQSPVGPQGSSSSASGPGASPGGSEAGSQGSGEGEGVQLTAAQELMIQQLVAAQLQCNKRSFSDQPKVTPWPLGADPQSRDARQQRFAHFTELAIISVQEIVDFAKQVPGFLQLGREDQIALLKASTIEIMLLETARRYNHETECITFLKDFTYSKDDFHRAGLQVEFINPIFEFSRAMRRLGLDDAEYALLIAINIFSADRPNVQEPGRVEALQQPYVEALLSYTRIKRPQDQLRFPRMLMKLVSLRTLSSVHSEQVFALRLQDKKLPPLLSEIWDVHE

Experiment [4] is described as follows: ATG_M_06_TRANS: Attagene TRANS-FACTORIAL HepG2 Assay for M06 Transcription Factor (Internal Marker) (AID 2282983). The following applies: HepG2 Attagene TRANS M06 internal marker reporter. The procedure, abridged: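 Background-control reporter readout: after 24 h chemical exposure of transiently transfected HepG2 (GAL4-UAS reporter units), mRNA quantified by RT-PCR with fluorescent labeling and capillary electrophoresis. Gain-of-signal fitting against DMSO baseline.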

Experiment [5] concerns the target Transcriptional activator Myb (Homo sapiens) (UniProt P10242). As to the kind of experiment: ATG_Myb_CIS: Attagene CIS-FACTORIAL HepG2 Assay for human Myeloblastosis (Myb) Proto-Oncogene Transcription Factor (AID 2282986; active = hit-call score of the fitted dose curve at least 0.9, where 1 is the maximum; inactive = score below 0.9). As to conditions: HepG2 Attagene CIS-FACTORIAL Myb reporter transcription; actives raise or lower the signal. The procedure, abridged: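 Transiently transfected HepG2 cells carrying a multiplexed cis-promoter reporter set report endogenous Myb activity after 24 h compound exposure. Reporter mRNA is read by RT-PCR with capillary electrophoresis of fluorescent products, fitted bidirectionally against DMSO.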

Experiment [6] has as its target Nuclear respiratory factor 1 (Homo sapiens) (UniProt Q16656). As to the kind of experiment: ATG_NRF1_CIS: Attagene CIS-FACTORIAL HepG2 Assay for human Nuclear Respiratory Factor 1 (NRF1) Orphan Gene (AID 2282987; active = hit-call score of the fitted dose curve at least 0.9, where 1 is the maximum; inactive = score below 0.9). The following applies: HepG2 NRF1 cis-element reporter, Attagene multiplex; actives raise or lower the signal. In short, it runs like this:
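HepG2 cells transiently transfected with multiple cis-regulated reporter units, exposed 24 h. Reporter mRNAs measured by RT-PCR, fluorescent labelling, HpaI digestion and capillary electrophoresis; bidirectional fitting against DMSO.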

Experiment [7] addresses Nuclear receptor subfamily 4 group A member 2 (Homo sapiens) (UniProt P43354). The experiment in a line: ATG_NURR1_TRANS: Attagene TRANS-FACTORIAL HepG2 Assay for human Nuclear Receptor Related Protein 1 (NURR1) (AID 2282985). The following applies: HepG2 Attagene TRANS reporter, mRNA readout. In short, it runs like this:
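Chimeric NR-Gal4 fusion activity measured in HepG2 after 24 h treatment. Reporter transcripts detected by RT-PCR and capillary electrophoresis fluorescence; positive-direction curve fitting against DMSO.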

Experiment [8] can be described thus: ATG_M_32_TRANS: Attagene TRANS-FACTORIAL HepG2 Assay for M32 Transcription Factor (Internal Marker) (AID 2282984).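 For outcome: transcript level of a background control reporter unit measured by RT-PCR and capillary electrophoresis.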 The following applies: HepG2 Attagene TRANS M32 internal marker reporter. The procedure, abridged: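 After 24 h dosing of transfected HepG2 cells, total RNA was reverse-transcribed, reporter sequences PCR-amplified, 6-FAM labelled by primer extension and HpaI-digested before capillary electrophoresis. Signal increase over DMSO was fitted.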

Experiment [9] deals with Glucocorticoid receptor (Homo sapiens) (UniProt P04150). The experiment in a line: ATG_GR_TRANS: Attagene TRANS-FACTORIAL HepG2 Assay for human Glucocorticoid Receptor (GR) (AID 2282978).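 Note: activators score as hits since higher reporter transcript over DMSO is fitted.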 As to conditions: HepG2 Attagene TRANS GR reporter, mRNA transcription. The procedure, abridged:
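HepG2 cells transiently transfected with GAL4-UAS reporter units and exogenous GR-Gal4 chimera, dosed 24 h. Reporter mRNA by RT-PCR, FAM labeling, HpaI digest and capillary electrophoresis; gain-of-signal fit versus DMSO.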

Experiment [10] deals with Hepatocyte nuclear factor 4-alpha (Homo sapiens) (UniProt P41235). The experiment in a line: ATG_HNF4a_TRANS: Attagene TRANS-FACTORIAL HepG2 Assay for human Hepatocyte Nuclear Factor 4 alpha (HNF4a) (AID 2282982). As to conditions: HepG2 HNF4a transactivation reporter, mRNA readout. The procedure, abridged:
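In this trans-factorial format, a chimeric HNF4a-GAL4 fusion drives a GAL4-UAS reporter in transfected HepG2 liver cells. After 24 h treatment, reporter mRNA induction is measured by RT-PCR with capillary electrophoresis, relative to DMSO.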

Molecules are shown by their SMILES. Records with an inconclusive call do not appear. More than one record can exist for a structure, and the calls need not agree. The source made the active and inactive calls. Rule for the calls, unless noted: active = hit-call score of the fitted dose curve at least 0.9, where 1 is the maximum; inconclusive = response in the unintended direction; inactive = score below 0.9.

Chain of Nuclear respiratory factor 1 (Homo sapiens) (Q16656 whole entry, looked up): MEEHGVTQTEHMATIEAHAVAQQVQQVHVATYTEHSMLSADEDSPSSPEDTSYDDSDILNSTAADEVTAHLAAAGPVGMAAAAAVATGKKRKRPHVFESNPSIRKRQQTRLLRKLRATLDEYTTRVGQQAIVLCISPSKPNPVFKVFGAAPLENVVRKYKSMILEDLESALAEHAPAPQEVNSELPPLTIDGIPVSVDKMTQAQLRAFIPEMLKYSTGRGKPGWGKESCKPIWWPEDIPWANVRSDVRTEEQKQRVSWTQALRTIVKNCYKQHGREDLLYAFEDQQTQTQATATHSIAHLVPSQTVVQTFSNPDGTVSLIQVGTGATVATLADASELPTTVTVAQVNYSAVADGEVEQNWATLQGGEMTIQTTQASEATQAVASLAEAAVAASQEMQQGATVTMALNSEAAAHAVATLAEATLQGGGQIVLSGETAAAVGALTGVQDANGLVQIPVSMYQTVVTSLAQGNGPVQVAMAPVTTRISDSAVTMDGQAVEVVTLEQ
Chain of Hepatocyte nuclear factor 4-alpha (Homo sapiens) (P41235 whole entry, looked up, the tested form may be a part): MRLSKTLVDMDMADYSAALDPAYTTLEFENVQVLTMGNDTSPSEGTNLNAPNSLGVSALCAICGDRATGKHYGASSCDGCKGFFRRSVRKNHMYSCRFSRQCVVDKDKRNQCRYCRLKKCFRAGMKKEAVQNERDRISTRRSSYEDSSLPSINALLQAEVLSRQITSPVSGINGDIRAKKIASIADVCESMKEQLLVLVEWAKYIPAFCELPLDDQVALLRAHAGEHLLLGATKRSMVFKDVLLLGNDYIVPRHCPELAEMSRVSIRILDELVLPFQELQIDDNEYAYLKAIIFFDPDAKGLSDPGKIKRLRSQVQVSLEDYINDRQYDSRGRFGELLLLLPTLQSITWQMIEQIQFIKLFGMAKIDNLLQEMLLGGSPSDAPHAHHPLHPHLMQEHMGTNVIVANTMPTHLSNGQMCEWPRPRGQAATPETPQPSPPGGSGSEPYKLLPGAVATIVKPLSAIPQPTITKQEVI
Chain of Glucocorticoid receptor (Homo sapiens) (P04150 whole entry, looked up, the tested form may be a part): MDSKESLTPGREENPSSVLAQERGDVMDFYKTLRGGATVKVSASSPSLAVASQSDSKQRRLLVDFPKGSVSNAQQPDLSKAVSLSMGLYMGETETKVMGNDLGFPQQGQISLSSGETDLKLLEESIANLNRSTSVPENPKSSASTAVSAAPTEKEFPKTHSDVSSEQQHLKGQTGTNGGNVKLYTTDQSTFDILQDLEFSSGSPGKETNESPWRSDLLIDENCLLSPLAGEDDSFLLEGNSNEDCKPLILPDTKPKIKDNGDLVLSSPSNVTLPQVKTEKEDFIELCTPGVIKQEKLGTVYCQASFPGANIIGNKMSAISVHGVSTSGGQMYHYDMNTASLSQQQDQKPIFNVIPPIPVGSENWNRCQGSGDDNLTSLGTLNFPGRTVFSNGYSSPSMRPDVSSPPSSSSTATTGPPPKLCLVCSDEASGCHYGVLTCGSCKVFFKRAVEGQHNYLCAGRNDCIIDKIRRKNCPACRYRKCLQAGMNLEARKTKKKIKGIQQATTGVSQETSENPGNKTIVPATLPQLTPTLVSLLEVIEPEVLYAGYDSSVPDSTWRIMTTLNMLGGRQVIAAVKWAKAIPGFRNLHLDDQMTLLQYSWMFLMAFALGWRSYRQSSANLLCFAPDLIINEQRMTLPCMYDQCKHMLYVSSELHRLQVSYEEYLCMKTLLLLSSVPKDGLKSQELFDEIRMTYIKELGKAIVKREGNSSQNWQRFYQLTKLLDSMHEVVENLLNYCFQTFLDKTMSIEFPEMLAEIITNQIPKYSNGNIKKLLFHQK
Chain of Nuclear receptor subfamily 4 group A member 2 (Homo sapiens) (P43354 whole entry, looked up, the tested form may be a part): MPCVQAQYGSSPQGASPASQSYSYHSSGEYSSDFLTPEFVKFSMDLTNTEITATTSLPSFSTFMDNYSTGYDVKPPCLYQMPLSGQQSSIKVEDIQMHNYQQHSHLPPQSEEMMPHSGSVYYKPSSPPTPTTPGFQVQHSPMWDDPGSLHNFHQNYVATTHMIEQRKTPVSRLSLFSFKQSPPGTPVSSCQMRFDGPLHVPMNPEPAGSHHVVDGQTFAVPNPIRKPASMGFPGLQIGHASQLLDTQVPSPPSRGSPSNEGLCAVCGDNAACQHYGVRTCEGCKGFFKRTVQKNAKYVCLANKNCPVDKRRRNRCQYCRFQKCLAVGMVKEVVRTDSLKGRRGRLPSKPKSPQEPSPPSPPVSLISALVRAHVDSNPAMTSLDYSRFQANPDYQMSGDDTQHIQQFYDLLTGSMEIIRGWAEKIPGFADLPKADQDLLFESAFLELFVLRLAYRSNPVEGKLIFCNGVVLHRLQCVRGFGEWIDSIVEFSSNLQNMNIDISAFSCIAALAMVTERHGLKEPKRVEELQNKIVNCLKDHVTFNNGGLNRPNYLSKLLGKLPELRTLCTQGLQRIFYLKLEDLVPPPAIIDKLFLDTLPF
Chain of Oxysterols receptor LXR-alpha (Homo sapiens) (Q13133 whole entry, looked up, the tested form may be a part): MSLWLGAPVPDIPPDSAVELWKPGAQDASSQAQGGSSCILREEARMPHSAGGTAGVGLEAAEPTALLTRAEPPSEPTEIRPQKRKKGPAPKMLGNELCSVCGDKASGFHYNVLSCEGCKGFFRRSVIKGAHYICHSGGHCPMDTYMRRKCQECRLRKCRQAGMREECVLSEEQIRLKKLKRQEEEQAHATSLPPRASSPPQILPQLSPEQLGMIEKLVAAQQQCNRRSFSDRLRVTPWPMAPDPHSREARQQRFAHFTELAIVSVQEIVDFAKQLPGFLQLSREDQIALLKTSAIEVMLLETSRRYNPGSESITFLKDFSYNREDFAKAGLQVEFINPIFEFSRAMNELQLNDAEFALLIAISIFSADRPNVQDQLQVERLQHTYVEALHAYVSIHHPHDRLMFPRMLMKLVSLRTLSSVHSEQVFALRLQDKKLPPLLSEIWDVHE
Chain of Bile acid receptor (Homo sapiens) (Q96RI1 whole entry, looked up, the tested form may be a part): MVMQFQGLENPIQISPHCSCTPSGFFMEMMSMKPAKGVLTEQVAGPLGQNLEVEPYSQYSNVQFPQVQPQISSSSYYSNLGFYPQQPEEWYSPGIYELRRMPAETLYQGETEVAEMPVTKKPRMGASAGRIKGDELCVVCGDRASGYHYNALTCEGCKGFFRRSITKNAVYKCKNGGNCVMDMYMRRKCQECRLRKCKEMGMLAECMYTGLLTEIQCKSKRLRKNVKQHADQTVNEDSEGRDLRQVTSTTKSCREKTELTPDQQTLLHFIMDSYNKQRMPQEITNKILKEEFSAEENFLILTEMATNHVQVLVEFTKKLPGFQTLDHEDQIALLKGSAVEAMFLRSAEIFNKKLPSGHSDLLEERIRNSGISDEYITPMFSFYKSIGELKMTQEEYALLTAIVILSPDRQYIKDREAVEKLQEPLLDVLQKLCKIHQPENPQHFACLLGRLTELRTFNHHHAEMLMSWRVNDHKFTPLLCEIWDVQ
Chain of Transcriptional activator Myb (Homo sapiens) (P10242 whole entry, looked up): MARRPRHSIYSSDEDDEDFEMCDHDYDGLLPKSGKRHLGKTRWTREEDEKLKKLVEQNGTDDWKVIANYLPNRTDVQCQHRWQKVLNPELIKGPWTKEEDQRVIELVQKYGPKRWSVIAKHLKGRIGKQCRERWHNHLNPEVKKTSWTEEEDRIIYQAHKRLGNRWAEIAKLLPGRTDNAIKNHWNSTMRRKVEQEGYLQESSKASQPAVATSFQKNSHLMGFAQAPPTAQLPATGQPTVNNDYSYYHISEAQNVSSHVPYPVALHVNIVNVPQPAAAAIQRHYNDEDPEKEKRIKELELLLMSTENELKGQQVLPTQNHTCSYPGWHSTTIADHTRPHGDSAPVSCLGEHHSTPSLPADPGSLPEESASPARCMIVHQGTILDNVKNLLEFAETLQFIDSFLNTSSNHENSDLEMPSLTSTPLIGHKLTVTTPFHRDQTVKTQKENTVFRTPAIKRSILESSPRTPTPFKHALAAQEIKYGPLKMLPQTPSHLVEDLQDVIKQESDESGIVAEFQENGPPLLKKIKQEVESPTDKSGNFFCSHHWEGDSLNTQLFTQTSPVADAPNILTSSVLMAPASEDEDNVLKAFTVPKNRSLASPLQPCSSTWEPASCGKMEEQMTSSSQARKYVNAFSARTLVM

As usually defined, the AC50 is the concentration giving half of the maximal activity seen. `CCCC(=O)OCCC(C)C`: the call in [1], in [2], in [3], in [4] and in experiment [6] was inactive. Moreover, in experiment [5], the AC50 was 1.84 µM (active).
For `Cc1ncc(CO)c(CO)c1O`, the compound was classed as inactive in [1], in experiment [2], in experiment [3], in [4], in experiment [7] and in experiment [5]. The outcome in experiment [6] was inactive.
As for `CC[C@H](NC(=O)c1cc(F)ccc1NS(=O)(=O)c1cccc2cccnc12)c1ccccc1`, the compound was called inactive in [1], in [4], in experiment [8], in experiment [7], in [5] and in experiment [6].
On to `O=c1ccc2ccccc2o1`, for which the call in experiment [4], in experiment [5] and in [6] was inactive.
In the case of `CN(C[C@@H](CC[N+]12CCC(C3CCCCC3)(CC1)CC2)c1ccc(Cl)c(Cl)c1)C(=O)c1cc(C(F)(F)F)cc(C(F)(F)F)c1`, the call in [9], in [4], in experiment [5] and in experiment [6] was inactive. The AC50 in experiment [8] is 18.4 µM (active).
On to `CCCCCCCCN(C)CCCCCCCC`, for which the outcome in experiment [9], in experiment [10], in experiment [4], in experiment [8], in experiment [7] and in [5] was inactive. The result in [6] was inactive.
Consider `CC(C)(O)c1ccc(CNC(=O)c2cccnc2Oc2ccc3nonc3c2)cc1`, for which the AC50 in experiment [9] is 48.6 µM (active). Moreover, the call in experiment [3], in [4], in [8], in experiment [7], in [5] and in experiment [6] was inactive.
For the compound `c1ccc2ccccc2c1`, the compound was classed as inactive in experiment [3], in experiment [4], in [8], in experiment [7], in experiment [5] and in experiment [6]. Moreover, in experiment [6], the AC50 is 100 µM (active).
In the case of `CC(C)(C)c1cc(/C=C2\SC(N)=NC2=O)cc(C(C)(C)C)c1O`, the call in experiment [9], in experiment [4], in experiment [8], in experiment [7], in experiment [5] and in experiment [6] was inactive.
In the case of `Oc1ccccc1`, the outcome in experiment [2], in [3], in [10], in experiment [8], in experiment [7] and in experiment [5] was inactive. For the same compound, the outcome in experiment [6] was inactive.
With `O=c1[nH]sc2ccccc12`, the outcome in experiment [1], in experiment [10], in experiment [4], in [5] and in experiment [6] was inactive.
In the case of `Cc1cccc2ccccc12`, the compound was classed as inactive in experiment [1], in experiment [3], in [10], in [4], in experiment [8] and in [7]. The result in experiment [5] and in experiment [6] was inactive.
Turning to `CCN(Cc1cccc(S(=O)(=O)O)c1)c1ccc(C(=C2C=CC(=[N+](CC)Cc3cccc(S(=O)(=O)O)c3)C=C2)c2ccccc2S(=O)(=O)[O-])cc1`, the compound was called inactive in experiment [1], in experiment [10], in [4], in experiment [7], in [5] and in experiment [6].
As for `Cc1ccc(C(C)C)cc1`, the outcome in [2], in [3], in [4], in experiment [7], in experiment [5] and in experiment [6] was inactive.
Regarding `O=C=NCCCCCCN=C=O`, the compound was classed as inactive in [1], in experiment [2], in experiment [3], in [4], in experiment [8] and in [5]. In addition, the outcome in experiment [6] was inactive.
Regarding `CCCOC(=O)c1cc(O)c(O)c(O)c1`, the compound was called inactive in experiment [1], in experiment [3], in experiment [10], in [4], in experiment [7] and in experiment [5]. Also, the compound was called inactive in [6].
Regarding `CCCCCCCC[Si](OCC)(OCC)OCC`, the outcome in [9], in experiment [2], in experiment [3], in experiment [4], in experiment [8] and in experiment [7] was inactive. In addition, the result in [5] and in experiment [6] was inactive. The concentration at half-maximal activity (AC50) in experiment [6] is 147 µM (active).
As for `CCCCCCCCOc1ccc(C(=O)c2ccccc2)c(O)c1`, the compound was classed as inactive in [1], in experiment [3], in experiment [8], in experiment [7], in [5] and in experiment [6].
Take `CCCCCCCCCCCO`: the outcome in experiment [1], in experiment [7], in experiment [5] and in [6] was inactive. In experiment [8], the AC50 was 166 µM (active).
For `CN(C)c1ccc(C(=C2C=CC(=[N+](C)C)C=C2)c2ccc(N(C)C)cc2)cc1`, the compound was classed as inactive in experiment [8], in experiment [5] and in experiment [6].
